Source: PubChem BioAssay (Tox21)
Results filed as inconclusive are left out. Unmarked numbers belong to inactive results. Active and inactive are the calls of the source. The call rests on the fitted dose curve; in most records, active means well fitted cell-killing curve with a large enough effect in the repeat runs; inconclusive means weak or mixed curves, or effect the other way; inactive means no such curve, though single readings can be large or run the other way.

experiment: qHTS assay to identify small molecule antagonists of the progesterone receptor (PR) signaling pathway - cell viability counter screen (AID 1346798); settings: PR-UAS-bla HEK293T viability, CellTiter-Glo luminescence, 16 h; series mostly up to 92.4 µM; activity change, negative = cytotoxicity: at the top concentration; further: nearly all actives have a fitted effect of over 50% in size
From the text: National Center for Advancing Translational Sciences [NCATS]
NIH Chemical Genomics Center [NCGC]
U.S. Environmental Protection Agency [EPA]
National Institutes of Environmental Health Sciences [NIEHS]
National Toxicology Program [NTP]
U.S. Food and Drug Administration [FDA]
Progesterone receptor (PR), a nuclear hormone receptor, plays an important role in development, metabolic homeostasis and reproduction. It is activated by the steroid hormone progesterone. Endocrine disrupting chemicals (EDCs) and their interactions with steroid hormone receptors like PR causes disruption of normal endocrine function. To identify the compounds that inhibit PR signaling, a PR-UAS-bla GripTite cell line i.e. PR-UAS-bla HEK293T (Invitrogen, Carlsbad, CA, USA) containing a beta-lactamase reporter gene under the control of an UAS response element was used to screen Tox21 10K compound library. The cytotoxicity of the Tox21 compound library against the PR-bla cell line was tested in parallel by measuring the cell viability using CellTiter-Glo assay in the same wells.
Tox21 Assay Protocol Summary:
PR-UAS-bla HEK293T cells were dispensed at 3,000 cells/4 uL of assay medium containing 2% charcoal stripped FBS per well into black wall/clear-bottom 1536-well plates using a Multidrop Combi (ThermoFisher Scientific, Waltham, MA) dispenser. After the assay plates were incubated at a 37C and 5% CO2 for 4 hr, 23 nL of compounds dissolved in DMSO, positive controls or DMSO only was transferred to the assay plate by a Pintool station (Kalypsys, San Diego, CA), followed by addition of 1 uL of R5020 in assay medium using a Flying Reagent Dispenser (FRD, Aurora Discovery, San Diego, CA). The plates were incubated at 37C and 5% CO2 for 16 hr. Then 1 uL of LiveBLAzer B/G FRET substrate was added using a Flying Reagent Dispenser, the plates were incubated at room temperature for 2 hours, and fluorescence intensity was measured by an Envision plate reader (PerkinElmer, Shelton, CT). For cell viability readout that measures cytotoxicity, 4 uL/well of CellTiter-Glo reagent was added into the assay plates using a FRD. After 30 min incubation at room temperature, the luminescence intensity in the plates was measured using a ViewLux (PerkinElmer) plate reader.
On the % scale 0 is the no-effect control and ±100 the full control effect; potency means the concentration at half of the fitted maximal effect.

| SMILES | activity change, negative = cytotoxicity | Potency |
| --- | --- | --- |
| C#CC(O)C(CC)CCCC (stereo not given) | 0.712% |  |
| Nc1cc(N)cc(C(=O)O)c1 | -0.336% |  |
| Cc1c(F)cc2c(=O)c(C(=O)O)cn3c2c1CCC3C (stereo not given) | 8.07% [at 42.5 µM] |  |
| CCCCCC[C@@H](CCC)C(=O)O | -29.2% [at 42.5 µM] |  |
| O=C(O)/C=C/c1ccc(/C=C/C(=O)O)cc1 | 12.9% [at 42.5 µM] |  |
| c1ccc(CCCc2ccccn2)cc1 | -2.54% |  |
| CC(C)COC(=O)C(C)C | -20.3% |  |
| COc1ccc(COC=O)cc1 | 8.98% |  |
| CO[Si](CCCNCCC[Si](OC)(OC)OC)(OC)OC | 1.34% |  |
| CC1CCN(CCCC(=O)c2ccc(F)cc2)CC1 | 25.2% [at 42.5 µM] |  |
| CC/C=C\CCCCO | -1.02% |  |
| CCOC(=O)Nc1ccc2c(c1)N(C(=O)CCN1CCOCC1)c1ccccc1S2 | 0.0682% [at 42.5 µM] |  |
| CC(C)(O)c1ccccc1 |  | 52.2 µM (active) |
| CCCCCCCCCCCCCCC | -13.8% |  |
| CC(C)CCCCCCN | 5.51% |  |
| [O-][N+](=Nc1ccccc1)c1ccccc1 | -0.243% |  |
| CNC(=O)c1c(I)c(NC(=O)CCCCC(=O)Nc2c(I)c(C(=O)O)c(I)c(C(=O)NC)c2I)c(I)c(C(=O)O)c1I | 3.54% [at 42.5 µM] |  |
| NCCNC(=O)c1ccc(Cl)cn1 | -5.52% [at 42.5 µM] |  |
| Nc1cc(C(Cl)=C(Cl)Cl)c(S(N)(=O)=O)cc1S(N)(=O)=O | -0.961% [at 42.5 µM] |  |
| COC(=O)CCCCCCCCC(=O)OC | 10.4% |  |

| SMILES | activity change, negative = cytotoxicity | Potency |
| --- | --- | --- |
| CN(C)C(=O)C(CCN1CCC(O)(c2ccc(Cl)cc2)CC1)(c1ccccc1)c1ccccc1 | -13.3% [at 42.5 µM] |  |
| CCN(CC)S(=O)(=O)c1ccc(C(=O)O)cc1 | 7.88% [at 42.5 µM] |  |
| COc1cccc(Br)c1 | 4.02% |  |
| CC(C)(O)C(=O)c1ccc(OCCO)cc1 | -2.57% |  |
| C(=C(c1ccccc1)c1ccccc1)c1ccccc1 | 14.3% |  |
| CN(C)C(=O)Nc1ccccc1 | 4.14% |  |
| O=C(O)CCNC(=O)c1ccc(N=Nc2ccc(O)c(C(=O)O)c2)cc1 | -1.49% [at 42.5 µM] |  |
| CC(C)COC(=O)c1ccccc1O | 16.5% |  |
| CC1(C)OC(=O)Nc2ccc(Br)cc21 | 0.221% [at 42.5 µM] |  |
| CO | 11.8% |  |
| CC(=O)O[C@H](CC(=O)[O-])C[N+](C)(C)C | 0.467% |  |
| CCCCCOC(=O)Nc1nc(=O)n([C@@H]2O[C@H](C)[C@@H](O)[C@H]2O)cc1F | 1.23% [at 42.5 µM] |  |
| O=C(CCOCCOCCOCCOCCC(=O)Nc1c(I)cc(I)c(C(=O)O)c1I)Nc1c(I)cc(I)c(C(=O)O)c1I | -1.31% [at 42.5 µM] |  |
| C#CC(C)(O)CC(C)C (stereo not given) | 2.52% |  |
| NS(=O)(=O)c1cc2c(cc1C(F)(F)F)NC(Cc1ccccc1)NS2(=O)=O (stereo not given) | 3.09% [at 42.5 µM] |  |
| N#CCc1ccccc1[N+](=O)[O-] | -17.6% |  |
| NCC[C@H](O)C(=O)N[C@@H]1C[C@H](N)[C@@H](O[C@H]2O[C@H](CN)[C@@H](O)[C@H](O)[C@H]2O)[C@H](O)[C@H]1O[C@H]1O[C@H](CO)[C@@H](O)[C@H](N)[C@H]1O | 0.454% [at 0.348 µM] |  |
| CCN(CC)C(=O)c1ccc(O)c(OC)c1 | -2.37% [at 42.5 µM] |  |
| O=C1CC2(CCCC2)CC(=O)N1 | 0.58% [at 42.5 µM] |  |
| COC(=O)[C@H]1[C@H]2C[C@@H]3c4[nH]c5cc(OC)ccc5c4CCN3C[C@H]2C[C@@H](OC(=O)COc2ccc(OC)cc2)[C@@H]1OC | 0.42% [at 42.5 µM] |  |
